ChEMBL document CHEMBL4513216, “Probing the Open Global Health Chemical Diversity Library for Multistage-Active Starting Points for Next-Generation Antimalarials” (ACS Infect Dis, 2020)
Out of some 69,000 compounds screened, about 8,600 (12%) showed an effect of 50% or more. Many of the other results were omitted from the sample, so strong results are more common in it than they were.

System: Plasmodium berghei
Test: Screen against P. berghei liver stage (PbLuc), transformed with Luciferase, at 10uM
Format: functional, HepG2
Conditions: tested at 10 uM

Row | SMILES | INHIBITION
1 | NS(=O)(=O)CCN1CCOC(c2ccc(Cl)cc2)C1 (stereo not given) | -51.9%
2 | Cc1nc(CN2CCCC23CCN(c2nc4ccccc4s2)CC3)co1 | 14.1%
3 | Clc1nc2ccccn2c1CNCC1CN(C2CC2)CCO1 (stereo not given) | -34.4%
4 | CN(C)C(=O)N1Cc2ncn(C)c2C(COCC2CCOCC2)C1 (stereo not given) | 6.6%
5 | CCCNC(=O)c1cccc(CNCc2csc(C(C)C)n2)c1 | 55.1%
6 | CCC(C)NC(=O)c1nnn(-c2cccc3c2CCN(C)C3)c1C (stereo not given) | 51.7%
7 | CCS(=O)(=O)NC[C@]12COC[C@H]1CN(Cc1cc(C)on1)C2 | 18.8%
8 | CCOC(CC)C(=O)NCCC(=O)N1CCN(c2ncccn2)CC1 (stereo not given) | -18.2%
9 | COc1ccccc1NC(=O)CC(C)NCc1scnc1C (stereo not given) | 25.6%
10 | CC(C)(C)n1ncc2c(=O)n(CC(=O)NCc3ccccc3)cnc21 | 84.3%
11 | CCn1ccnc1CN1CCN(Cc2cccc(C#N)c2)CC1 | 68.8%
12 | Cc1cc(NC(=O)N(CCC#N)CCCN(C)C)ccc1F | 52.6%
13 | Cc1cnc(C(=O)N2CCCN(c3nc(C)cs3)CC2)cn1 | -5.25%
14 | OC[C@H]1CCN(Cc2ccc3ccccc3n2)C[C@@H]1O | 2.25%
15 | CCC(NC(=O)c1cccc(N2CCCC2=O)c1)c1ccc(OC)cc1 (stereo not given) | 52.6%
16 | Cc1nc2c(c(NCC(O)C(F)(F)F)n1)CCNCC2 (stereo not given) | 93.2%
17 | O=C(NC1CCC1)[C@H]1C[C@H]2CN(S(=O)(=O)c3ccccc3)C[C@@H]1O2 | 51.2%
18 | Cc1nc(CN(Cc2cccs2)C2CCS(=O)(=O)C2)oc1C (stereo not given) | 19.5%
19 | O=C1CCCN1C(CNS(=O)(=O)C1CC1)Cc1cccc(F)c1 (stereo not given) | 58.5%
20 | Clc1cccc(C(CNCc2ccccn2)N2CCOCC2)c1 (stereo not given) | 53.9%
21 | CC(=O)Nc1nc(C(=O)N2CCCC2c2noc(C3CC3)n2)cs1 (stereo not given) | 2.3%
22 | Cn1c(CN2CCCC2)nnc1C1CCCN(C(=O)CN2CCCC2)C1 (stereo not given) | 21.2%

Row | SMILES | INHIBITION
23 | C/C(NC(=O)c1ccccn1)=C1\C(=O)C[C@@H]2[C@H]1C2(C)C | 9.41%
24 | NC(=O)N1CCC2(CC1)CC(=O)N(CC1CCCO1)c1ccccc12 (stereo not given) | 54.3%
25 | CCCn1c(NC(=O)CNC(=O)OCC)nc2ccccc21 | -3.74%
26 | COc1cccc(CC2CCCN2CC(N)=O)c1 (stereo not given) | 35%
27 | Cc1nn(C)c(C)c1NC(=O)CCn1ncc2ccc(Cl)cc21 | -14.7%
28 | CC(C)n1cc(-c2c(C#N)c(N)nc3c2COCC3)cn1 | 34.5%
29 | O=S(=O)(c1ccccc1)N1CCC2(CCCN2Cc2cccc(Cl)c2)C1 (stereo not given) | 61.8%
30 | O=c1[nH]c(CCN2CCCCC2Cn2cccn2)nc2ccccc12 (stereo not given) | 36.1%
31 | Cc1cnn(CC2CCCN2CC(=O)N(C)Cc2ccc(C)o2)c1 (stereo not given) | -10.3%
32 | Cc1cc(C)c2nc(CNCCNS(C)(=O)=O)cc(O)c2c1 | 43.9%
33 | Cc1ccsc1CN(C)Cc1nc2c(cnn2C)c(=O)[nH]1 | 26.3%
34 | CCc1ccc(O)c(C(=O)NC2CCN(S(=O)(=O)CC)CC2)c1 | 44.2%
35 | CN(C)CC(=O)N1CC2(CCN(S(=O)(=O)c3ccccc3)C2)C1 | -25.8%
36 | CC(CO)NC(=O)Nc1ccc(S(C)(=O)=O)nc1 (stereo not given) | -38.695%
37 | Cc1nc(C2CCCN(C(=O)c3cc4c(s3)CCCC4)C2)no1 (stereo not given) | 11.2%
38 | CCc1nc(CCNC(=O)Nc2ccc(C(=O)NC)cc2C)cs1 | 1.28%
39 | Cc1nc[nH]c1CN1CCc2nc3scc(C)c3c(=O)n2CC1 | 26.8%
40 | Cc1nn(C)c(N2CCOCC2)c1CNC(C(N)=O)c1ccccc1 (stereo not given) | -32.4%
41 | NC(=O)CN(Cc1ncc(-c2ccc(Cl)cc2)o1)C1CCCC1 | -46.6%
42 | Cc1nn(C)c2c(NC3CCCC3)nc(C3CC3)nc12 | 54.2%
43 | CCCc1cncnc1N1CCCC2(CCC(=O)N(C3CCCC3)C2)C1 (stereo not given) | 32.4%
44 | CC(C)Cc1noc(CN2CCN(c3nccs3)CC2)n1 | -22.6%

Row | SMILES | INHIBITION
45 | Cc1cc(C)n(CC2CN(CC(=O)NC3CCOCC3)CCO2)n1 (stereo not given) | 36.1%
46 | Fc1ccc(-c2noc(CN3CCC(c4cc[nH]n4)CC3)n2)cc1 | 34.6%
47 | CC(C)(C)NC(=O)c1ccccc1NC(=O)c1ccncc1 | 30.1%
48 | O=C(NCCn1cccn1)Nc1cc(C(=O)N2CCOCC2)ccc1Cl | 45.2%
49 | c1cc(CN2CCC3(CC2)COC(COCC2CC2)C3)ccn1 (stereo not given) | 1.9%
50 | CC(=O)N1CC(=O)N(c2cnn(C)c2)CC12CCN(Cc1ccsc1)C2 (stereo not given) | 23.5%
51 | COCCN(Cc1cccc(OCCO)c1)Cc1ccccc1F | 13%
52 | CCOc1ccc2oc(-c3cn(C)nc3C)c(O)c(=O)c2c1 | 25.9%
53 | COc1ccc(CN2CCCn3cnc(COC(C)C)c3C2)cc1 | 56.7%
54 | COc1ccc(-n2ccc(C(=O)NCCN3CCC(C)CC3)n2)cc1 | 38.8%
55 | CCC(=O)NC1CCCN(c2cncc(OCc3ccccc3)n2)C1 (stereo not given) | 1.56%
56 | CC1CCCN(Cc2c(C3CCOCC3)[nH]c3ncccc23)C1 (stereo not given) | 59.7%
57 | CC(CS(C)(=O)=O)N(C(=O)Nc1cc(F)ccc1Cl)C1CC1 (stereo not given) | 3.63%
58 | CN(C)c1cnnc(N2CCN(C(=O)CCC3CCCCC3)CC2)c1 | 76.7%
59 | CC(=O)N1CCCC1c1nccnc1NCc1cccnc1 (stereo not given) | -9.51%
60 | Cc1cc(C)nc(N(C)CCn2ccnc2C)n1 | -45.7%
61 | CCn1ccnc1CN1CCCN(C(=O)c2ccsc2)CC1 | 16.165%
62 | COCC1c2c(cnn2CC2CC2)CCN1Cc1cccs1 (stereo not given) | -0.912%
63 | CNC(=O)CN1CCC(NC2CSCCc3ccccc32)CC1 (stereo not given) | -18.9%
64 | Cc1nc(NC(=O)C(C)N(C)Cc2cccc(C#N)c2)sc1C (stereo not given) | -24.7%
65 | Cc1nn(C)cc1-c1cncn1CCc1ccc2c(c1)OCCO2 | 27.6%
66 | CCc1nc(C2CCCN(C(=O)c3cnn(CC)c3)C2)no1 (stereo not given) | -8.69%

Row | SMILES | INHIBITION
67 | CCOc1ccccc1C(C(=O)O)N(C)Cc1nc(C)c[nH]1 (stereo not given) | 21.1%
68 | Cc1nc(C)n(C2CCCN(C(=O)c3ccnc(N(C)C)c3)C2)n1 (stereo not given) | 14.4%
69 | c1cc2nccc(CC3CCCN(C4CCOCC4)CC3)c2cn1 (stereo not given) | 15.9%
70 | O=c1[nH]c2cc(S(=O)(=O)N3CCC(c4ccsc4)CC3)ccc2o1 | 16.9%
71 | CS(=O)(=O)NCCNc1ncnc2cccc(F)c12 | 24.9%
72 | Cc1cc(C2CCN(C(=O)c3cnn(C)c3)CC2)ccn1 | -4.51%
73 | CC(C)CS(=O)(=O)CCNc1ncccn1 | 10.3%
74 | COc1ccccc1OCCCc1cncc(C(N)=O)c1 | 80.2%
75 | CC(C)N1CCC2(CC1)NC(=O)c1cc(Br)ccc1-n1nnnc12 | 58.2%
76 | Cc1cc(C(=O)NCc2ccnc(N3CCN(C)CC3)c2)sc1C | 36.45%
77 | CN1CC(c2cc(O)nc(NCc3ccc(Cl)cc3)n2)CC1=O (stereo not given) | -17.7%
78 | COC(=O)COn1c(SCC(=O)OC)nc2ccccc2c1=O | 28.3%
79 | CCN1C[C@H]2[C@@H](C1)N(C(=O)Cc1ccsc1)CC[C@H]2OC | -9.74%
80 | COc1cc2nc(NCCN3CCNC3=O)cc(C)c2cc1OC | -13.4%
81 | CCNC(=O)CN1CCC(OCC2CCCO2)CC1 (stereo not given) | 68.8%
82 | Cc1cnn(CC2CCCN2Cc2noc(C(C)C)n2)c1 (stereo not given) | 25.6%
83 | COCCNC(=O)CN1CCC(N2CCN(C)C2=O)CC1 | 48.2%
84 | COc1cccc(CC(=O)N2CC[C@H]3[C@@H]2CCC(=O)N3C)c1 | -3.51%
85 | CCS(=O)(=O)c1ccc(N2CCC(NC(C)=O)CC2)cc1 | 19.7%
86 | Cc1ccc(CN2C[C@@H]3CCCO[C@@H]3[C@H](N(C)Cc3ccco3)C2)o1 | 18.5%
87 | Cc1nccn1-c1ccc(N2CCC(NC(C)CC(C)C)CC2)cc1 (stereo not given) | 38.5%
88 | O=C([C@H]1CCCO1)N1CCc2ncc(CN3CCOCC3)n2CC1 | 22.9%

Row | SMILES | INHIBITION
89 | CN1CCN(C(=O)c2nc3c(o2)CN(C(=O)c2cccnc2)C3)CC1 | 50.1%
90 | CC(C)C[C@H](NC(=O)Cc1csc(-c2cccc(Cl)c2)n1)C(=O)O | 40.8%
91 | CC1CCN(C(CNC(=O)Cn2cccn2)c2cccs2)CC1 (stereo not given) | 32.3%
92 | CCOCCCC(=O)NCC(c1ccccc1)N1CCc2sccc2C1 (stereo not given) | 27.6%
93 | CN(Cc1ccccn1)C1COC2(CCN(Cc3cccnc3)CC2)C1 (stereo not given) | 38.1%
94 | O=C(CN(CC(O)c1ccc(F)cc1)C1CC1)NCc1cccs1 (stereo not given) | 65.4%
95 | CCC(CC)Cn1ncc(N2CCOCC2)cc1=O | 23.8%
96 | Cc1cnn(CC2CN(Cc3nc4ccccc4n3C)CCO2)c1 (stereo not given) | -43.6%
97 | Cc1noc(C)c1CN1CCc2ncnc(-c3ccoc3)c2CC1 | 68.4%
98 | O=C(c1sccc1C1CC1)N1CCN(c2cnccn2)CC1 | 44%
99 | CCN1CC[C@]2(CN(C(=O)C3CCOCC3)C[C@H]2c2ccccc2)C1=O | 20.1%
100 | Cc1nc(CN2C(=O)CCC23CCN(Cc2ccoc2)CC3)cs1 | -30%
101 | Cc1ccc(CN2CCC[C@]3(C(=O)O)CN(C)C[C@@H]3C2)s1 | 6.79%
102 | COc1cccc(-c2nnn(C3CCN(CC(F)(F)F)C3=O)n2)c1 (stereo not given) | -73.4%
103 | CN1CCN([C@H]2CCN(C(=O)c3cc(Cl)cn3C)C[C@H]2CCCO)CC1 | 64.3%
104 | CCOCCOC(C)C(=O)Nc1ccnn1-c1ccccc1C (stereo not given) | 39.7%
105 | CCN1C(=O)CCCC12CCCN(C(=O)c1sccc1C)C2 (stereo not given) | -17.1%
106 | CCCS(=O)(=O)N1CCn2cc(CNc3ccccn3)nc2C1 | 23.3%
107 | COc1cc(N2C[C@@H]3COC[C@@H](Cc4nc(C)no4)[C@@H]3C2)ncn1 | 65.7%
108 | NC(=O)C(CNC(=O)CCc1ccccc1)Cc1ccc(F)cc1 (stereo not given) | 33.4%
109 | CCc1ccccc1-c1cc(OC)nc(N)n1 | 35%
110 | CCN(CC)c1ncc(CNC2CCc3nc(C)nn3C2)s1 (stereo not given) | 4.22%
